Laboratory results from PubChem BioAssay (NCATS).
Inconclusive results are not listed. Where a call stands in place of a potency, no number is given. Unmarked numbers belong to inactive results. Activity calls are given as the source filed them. The call rests on the fitted dose curve; in most records, active means well fitted curve in the direction sought with a large enough effect; inconclusive means small, poorly fitted or top-dose-only effect, or another doubt; inactive means no such curve, though single readings can be large; an effect the other way counts as inactive or inconclusive.

Legend:
[1] = target: Aldehyde dehydrogenase, mitochondrial (Homo sapiens) (UniProt P05091); assay: qHTS for Inhibitors of the Aldehyde Dehydrogenase Family (ALDH2) Primary screen (AID 2061308); further: nearly all actives have a fitted effect of over 55% in size
[2] = target: Retinaldehyde dehydrogenase 3 (Homo sapiens) (UniProt P47895); assay: qHTS for Inhibitors of the Aldehyde Dehydrogenase Family (ALDH1A3) Primary screen (AID 2061315)

Compound	Potency [1]	Potency [2]	activity change, negative = inhibition [1]	activity change, negative = inhibition [2]
O=C(Nc1ccccc1)C1CCN(c2nc(-c3ccc(Br)cc3)cs2)CC1	inactive	inactive	–	–
FC(F)(F)c1ccccc1-c1nc(NCc2ccc(-c3ccc4ccccc4c3)cc2)c2ccccc2n1	inactive	inactive	–	–
Cc1ccc(-c2ccc(=O)n(CC(=O)NCc3ncc[nH]3)n2)cc1	inactive	inactive	–	–
Cc1cc(C)nc(/N=C(\NC#N)N2CCN(c3cccc(C(F)(F)F)c3)CC2)c1	inactive	inactive	–	–
c1ccc(CNCc2nnc(-c3cc4ccccc4[nH]3)o2)cc1	inactive	inactive	–	–
O=C(OCC#CCSc1nnc(-c2cccc3ccccc23)o1)c1ccc(OC(F)(F)F)cc1	inactive	inactive	–	–
Brc1cnc2nc(SCc3ccccn3)[nH]c2c1	inactive	inactive	–	–
CN(Cc1ccc(-c2ccccc2)cc1)c1nc(-c2ccccc2C(F)(F)F)nc2ccccc12	inactive	inactive	–	–
O=C(Nc1cccc(-c2nn3c(=O)cc(N4CCNCC4)nc3s2)c1)c1ccon1	inactive	inactive	–	–
Cc1cccc(CNc2ccnc(-c3ccccc3F)n2)c1	inactive	inactive	–	–
Cc1nc(CNc2ncnc3ccc(-c4ccoc4)cc23)cs1	inactive	inactive	–	–
COc1ccccc1C(=O)NCCc1nc2ccccc2n1CCOc1ccc(C)cc1	inactive	inactive	–	–
Cc1ccc(-n2c(=O)ccc(=O)n2CC(=O)N(C)C(C)c2ccco2)cc1 (configuration not stated)	inactive	inactive	–	–
Cc1ccc(OCCn2c(CCNC(=O)c3cc([N+](=O)[O-])ccc3[N+](=O)[O-])nc3ccccc32)cc1	inactive	inactive	–	–
Cc1ccc(OCCn2c(CCNC(=O)c3ccccn3)nc3ccccc32)cc1	inactive	inactive	–	–
Cc1cnc(-c2ccccc2C(C)C)nc1NCc1ccc(-c2cccnc2)cc1	inactive	inactive	–	–
CCOC(=O)c1nnc(N[S+](=O)([O-])c2ccc(NC(=O)Cc3ccc(Cl)c(Cl)c3)cc2)s1	inactive	inactive	–	–
O=C(Cc1ccccc1)Nc1nnc(-c2ccncc2)s1	inactive	inactive	–	–
Clc1cccc(-c2ccc3ncnc(NCc4cccnc4)c3c2)c1	inactive	inactive	–	–
O=C(c1ccc(F)c(F)c1Nc1ccc(I)cc1F)N1CC(O)(C2CCCCN2)C1 (configuration not stated)	inactive	inactive	–	–
O=C(/C=C/c1ccccc1)OCC1=CC[C@@H]2C(C(=O)O)=CO[C@@H](O[C@@H]3O[C@H](CO)[C@@H](O)[C@H](O)[C@H]3O)[C@H]12	inactive	inactive	–	–

Compound	Potency [1]	Potency [2]	activity change, negative = inhibition [1]	activity change, negative = inhibition [2]
CCOc1ccc(CCNC(=O)c2cccs2)cc1OCC	inactive	inactive	–	–
Cc1noc(C)c1-c1ccc2ncnc(NCc3ccc(Br)cc3)c2c1	inactive	inactive	–	–
C[C@H]1CN(S(=O)(=O)c2c(F)cccc2F)CCN1S(=O)(=O)c1ccc2c(c1)OCCO2	inactive	inactive	–	–
Cn1c2cc(C(=O)O)sc2c2cnn(Cc3ccccc3F)c(=O)c21	inactive	inactive	–	–
CC(C)c1ccccc1-c1nc(NCc2ccc(-c3cccnc3)cc2)c2sccc2n1	inactive	inactive	–	–
FC1(F)Oc2ccc(-c3ccc4ncnc(NCc5cccs5)c4c3)cc2O1	inactive	inactive	–	–
COc1cccc(C2=Nn3c(nnc3-c3cccc(OC)c3)SC2)c1	inactive	inactive	–	–
COc1cccc(CCN2C(=O)c3ccccc3NC2c2ccc(OC)c(COc3c(C)cc(NC(C)=O)cc3C)c2)c1 (configuration not stated)	inactive	inactive	–	–
COc1cccc(CNc2ccc(S(=O)(=O)Nc3ccc(-c4ccccc4)cc3)cc2)c1O	inactive	inactive	–	–
Fc1ccc(Nc2nc(-c3ccnc(C(F)(F)F)c3)nc3ccccc23)cc1F	inactive	inactive	–	–
O=C(Nc1ccc(Cl)c(Cl)c1)Nc1ncc(-c2ccncc2)s1	inactive	inactive	–	–
CC(C)(C)OC(=O)NCc1nnc(C(C(=O)OCc2ccccc2)c2ccccc2)s1 (configuration not stated)	inactive	inactive	–	–
O=C1CCCC2=C1C(c1[nH]ncc1Cl)NC(=NCc1nccs1)N2 (configuration not stated)	inactive	inactive	–	–
COc1cccc(NC(=S)N2CCN(c3ncc(C(F)(F)F)cc3Cl)CC2)n1	inactive	inactive	–	–
Cc1ccc(S(=O)(=O)Nc2ccccc2C(=O)Nc2ccc(-c3ccccc3)nn2)cc1	inactive	inactive	–	–
NC(=O)Nc1cc(-c2ccc(CN3CCOCC3)c(F)c2)sc1C(=O)N[C@H]1CCCNC1	inactive	inactive	–	–
N#Cc1nc(-c2cccc3ccccc23)oc1N	inactive	inactive	–	–
Cc1c(P(=S)(c2ccccc2)c2ccccc2)[n+]2ccccc2n1CCCCc1ccccc1	inactive	inactive	–	–
Cc1cc(Nc2ncc3cc(-c4c(Cl)cccc4Cl)c(=O)n(C)c3n2)ccc1F	inactive	inactive	–	–
O=S(=O)(c1cccc(-c2n[nH]c(=S)n2-c2ccccc2)c1)N1CCCC1	inactive	inactive	–	–
Cc1ccc(S(=O)(=O)Nc2ccccc2C(=O)Nc2nc(-c3ccccc3)cs2)cc1	inactive	inactive	–	–

Compound	Potency [1]	Potency [2]	activity change, negative = inhibition [1]	activity change, negative = inhibition [2]
Cc1ccc(NS(=O)(=O)c2cc3c(cc2NCC(C)(C)O)NC(=O)CC3)cc1C	inactive	inactive	–	–
Cc1ccc(-c2cc(C(=O)N3CC[S+](=O)([O-])CC3)c3ccccc3n2)cc1C	inactive	inactive	–	–
COc1cc(O)c(C(CC(=O)N2CCCC(C#N)C2)c2ccc3c(c2)OCO3)c(OC)c1 (configuration not stated)	inactive	inactive	–	–
COc1ccc(NC(=O)c2cnn3c(C)cc(C)nc23)cc1	inactive	inactive	–	–
FC(F)(F)c1ccccc1-c1nc(NCc2ccc(-c3cccnc3)cc2)c2[nH]cnc2n1	inactive	inactive	–	–
CC1(C)CC[C@]2(C(=O)O[C@@H]3O[C@H](CO[C@@H]4O[C@H](CO[C@@H]5O[C@H](CO)[C@H](O)[C@H](O)[C@H]5O)[C@@H](O)[C@H](O)[C@H]4O)[C@@H](O)[C@H](O[C@@H]4O[C@H](CO)[C@@H](O)[C@H](O)[C@H]4O)[C@H]3O)[C@H](O)C[C@]3(C)C(=CCC4[C@@]5(C)CC[C@H](O[C@@H]6OC[C@@H](O)[C@H](O)[C@H]6O)[C@@](C)(C(=O)O)C5CC[C@]43C)[C@@H]2C1 (some centres not stated)	–	–	13.7% [at 11.2 µM]	11.1% [at 11.2 µM]
O=c1[nH]cnc2c1ncn2[C@H]1CC[C@@H](CO)O1	inactive	inactive	–	–
COc1cccc(N2C(=O)c3ccccc3C2=O)c1	inactive	inactive	–	–
O=C(/C=C/c1cccc(Cl)c1)Nc1cccc([S+](=O)([O-])Nc2ccccc2F)c1	inactive	inactive	–	–
CC(=O)c1ccccc1-c1ncc(C)c(NCc2ccc(-c3cccnc3)cc2)n1	inactive	inactive	–	–
COc1cc(F)c(S(=O)(=O)N2CCCN(S(=O)(=O)c3cccc(N)c3)CC2)c(F)c1	inactive	inactive	–	–
O=S(=O)(c1ccc2c(c1)OCCO2)N1CCN(S(=O)(=O)c2ccc3c(c2)OCCO3)CC1	inactive	inactive	–	–
CCOC(=O)c1ccoc1-c1ccc2ncnc(NCc3csc(C)n3)c2c1	inactive	inactive	–	–
COCCN(CCOC)c1nc(C)nc2c1nc(-c1ccccc1)n2CC1CCN(C)CC1	inactive	inactive	–	–
Cc1ccnc(NC(=S)N2CCN(c3ncc(C(F)(F)F)cc3Cl)CC2)c1	inactive	inactive	–	–
Cc1cc(C)nc(NC(=S)N2CCN(c3ccc(F)c(F)c3F)CC2)c1	inactive	inactive	–	–
Cc1cc2c(s1)c1cnn(Cc3ccc4ccccc4c3)c(=O)c1n2C	inactive	inactive	–	–
O=S(=O)(c1ccc2c(c1)OCCO2)N1CCN(S(=O)(=O)c2ccccn2)CC1	inactive	inactive	–	–
C=C1CCC2C(C)(C(=O)OC)CCCC2(C)C1CCC1=CCOC1=O (configuration not stated)	inactive	inactive	–	–
N#Cc1ccc(NS(=O)(=O)c2ccc(NC(=O)Cc3ccc(F)c(Cl)c3)cc2)cc1	inactive	inactive	–	–
CCCn1c(-c2ccc(F)cc2)nc2c(NCCCCN3CCCC3)nc(C)nc21	inactive	inactive	–	–

Compound	Potency [1]	Potency [2]	activity change, negative = inhibition [1]	activity change, negative = inhibition [2]
C/C(=C\c1ccc2c(c1)OCCO2)C1Nc2cccc3cccc(c23)N1	inactive	inactive	–	–
CCCn1c(-c2ccc(F)cc2)nc2c(NCCN(CC)CC)nc(C)nc21	inactive	inactive	–	–
CN1CCC(c2cn(C)c3ccc(OS(=O)(=O)c4c(F)cccc4F)cc23)CC1	inactive	inactive	–	–
N#CCC(C1CCCC1)n1cc(-c2ncnc3[nH]ccc23)cn1 (configuration not stated)	inactive	inactive	–	–
NC(=O)C1CCN(c2nc(-c3cccnc3)cs2)CC1	inactive	inactive	–	–
CC(=O)Nn1c(C)nc2sc3c(c2c1=O)CCNC3	inactive	inactive	–	–
O=C1c2ccccc2C(=O)N1C1CCCCC1	inactive	inactive	–	–
Cc1ccc(OCCn2c(CCNC(=O)c3ccccc3)nc3ccccc32)cc1	inactive	inactive	–	–
O=S(=O)(Nc1ccccc1)c1ccc(O)c2ncccc12	inactive	inactive	–	–
Cc1ccsc1CNc1ncnc2ccc(-c3c(C)noc3C)cc12	inactive	inactive	–	–
Cc1ccc(OCCn2c(CCNC(=O)c3c(F)cccc3F)nc3ccccc32)cc1	inactive	inactive	–	–
O=S(=O)(NCCCNS(=O)(=O)c1c(F)cccc1F)c1ccc2c(c1)OCCO2	inactive	inactive	–	–
CC(C)(C)OC(=O)NCC(=O)NNC(=O)c1cc2ccccc2[nH]1	inactive	inactive	–	–
CC1CN(c2cc3c(cc2F)c(=O)c(C(=O)O)cn3-c2ccc(F)cc2F)CCN1 (configuration not stated)	inactive	inactive	–	–
CC(=O)c1c(C)[nH]c(C(=O)Nc2ccc(OCCCN(C)C)c(S(=O)(=O)Nc3ccc(Br)cc3)c2)c1C	inactive	inactive	–	–
COc1cc(Nc2nc(-c3ccncc3)nc3ccccc23)ccc1F	inactive	inactive	–	–
O=C(OCC#CCSc1nnc(-c2cccc3ccccc23)o1)c1csc2ccccc12	inactive	inactive	–	–
NC(=O)C1CCN(c2nccc(Cl)n2)CC1	inactive	inactive	–	–
